Results on 29 molecules are retold here after PubChem BioAssay AID489042 (NMMLSC, 2010).

Each structure is given as a SMILES string. The source made the active and inactive calls. Cut-off read from the data, not from the text of the source: active = inhibition score above about 11; inactive = the rest.

This experiment can be described thus: S. cerevisiae short- and long-term growth effects – BY4741, OD595, 24 h, dose response (AID 489042). The following applies: flow cytometer event count, 7 d (AID 449753), hits give high values. (A flow cytometer gives signals particle by particle.)
On to `C=CCOn1c(=O)c(-c2cccs2)[n+]([O-])c2ccccc21`, for which the inhibition score was 0 (inactive).
Regarding `O=C(CN1CCN(c2ccccn2)CC1)Nc1ccccc1F`, the inhibition score was 0 (inactive).
With `COc1ccc2nc3ccccc3nc2c1` the figure was 0 (inactive).
With `COc1ccc2nc3ccccc3nc2c1NC(=O)c1ccccc1Cl` the figure was 0 (inactive); with `CC(=O)[C@@]1(O)CCC2C3CC[C@H]4C[C@@H](O)CC[C@]4(C)C3CC[C@@]21C` (some centres undefined), 0 (inactive).
With `[O-][n+]1c2ccccc2[n+]([O-])c2cc(O)ccc21` the figure was 0 (inactive); with `CC(C)CSc1nnc2c3ccccc3n(C)c2n1`, 0 (inactive).
As for `CSc1nnc2c3cc(F)ccc3n(C)c2n1`, the inhibition score is 0 (inactive).
With `Cc1cc2nc3ccc(N(C)C)cc3nc2cc1N` the figure was 0 (inactive); with `CCC(=Nc1ccccc1O)C1=C(O)CC(c2ccccc2)CC1=O` (centres undefined), 0 (inactive); with `CN(C)CCNc1ncnc2c1cnn2-c1ccc(Cl)cc1`, 0 (inactive).
With `CC(C)(C)n1nc(-c2ccc(F)cc2)c2c(N)ncnc21` the figure was 0 (inactive).
With `CC(C)OC(=O)c1ccc2nc3ccccc3nc2c1` the figure was 0 (inactive); with `O=C1c2c(O)ccc(O)c2C(=O)c2c(NCCNCCO)ccc(NCCNCCO)c21`, 0 (inactive); with `CC(=O)Nc1ccc2nc3ccccc3nc2c1`, 0 (inactive).
As for `FC(F)(F)c1nc2cc3nc4ccccc4[nH]c3cc2n1`, the inhibition score was 0 (inactive).
As for `CCn1c2ccccc2c2n[nH]c(=S)nc21`, the figure is 0 (inactive).
With `COc1ccc2nc3ccccc3nc2c1N` the figure was 0 (inactive); with `NC(=O)CSc1nnc(-c2ccc([N+](=O)[O-])cc2)o1`, 0 (inactive); with `O=C(Nc1cccc(Cl)c1)Nc1ccc2nccnc2c1`, 0 (inactive).
With `CCN(CC)c1ccc2nc3ccc(N)cc3[n+](-c3ccccc3)c2c1` the figure was 0 (inactive); with `O=C(c1cccc2nc3ccccc3nc12)N1CCOCC1`, 0 (inactive).
Consider `CCN(CC)C(=O)c1cccc2nc3ccccc3nc12`, for which the inhibition score was 0 (inactive).
As to `Cc1cccc2nc3ccccc3nc12`, the inhibition score is 0 (inactive).
Consider `CC(C)OC(=O)CSc1nnc(-c2ccc(Cl)cc2Cl)o1`, for which the inhibition score is 0 (inactive).
With `COc1cccc2nc3cc(C)c(C)cc3nc12`, the inhibition score was 0 (inactive).
As for `Cc1cc(C)cc(NC(=O)CN2CCN(c3ccccn3)CC2)c1`, the figure is 0 (inactive); as for `O=C(OCc1c(F)cccc1Cl)c1cnc2ccccc2n1`, 0 (inactive); as for `c1ccc2[nH]c3cc4ncnc4cc3nc2c1`, 0 (inactive).
